Here are results for 44 compounds from PubChem BioAssay (NCATS).

Inconclusive results are not listed. Where a call stands in place of a potency, no number is given. Active and inactive are the calls of the source. Calls follow the shape of the dose curve; as a rule, active = well fitted inhibition curve with a large enough effect; inconclusive = small, poorly fitted or top-dose-only effect; inactive = no such curve, though single readings can be large or run the other way.

The test deals with Cytochrome P450 3A7 (Homo sapiens) (UniProt P24462). In words: Cytochrome P450 family 3 subfamily A member 7 (CYP3A7) small molecule antagonists: luciferase biochemical qHTS assay (AID 1963596). Also: nearly all actives have a fitted effect of over 40% in size. To be noted: P450-Glo CYP3A7 enzyme luminescence, 1 h; series mostly up to 57.4 µM. The gist of the method:
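Recombinant CYP3A7 P450-Glo luminescent assay: enzyme-proluciferin substrate mix preincubated with compound 10 min at room temperature, reaction started with NADPH regeneration system for 1 h. Luciferin detected by luminescence; ketoconazole as positive control.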
On the technique in general: qHTS replaces the single test concentration by a dilution series.
Potency is read from the fitted curve at half-maximal effect.

Cytochrome P450 3A7 (Homo sapiens), sequence (P24462 whole entry, looked up): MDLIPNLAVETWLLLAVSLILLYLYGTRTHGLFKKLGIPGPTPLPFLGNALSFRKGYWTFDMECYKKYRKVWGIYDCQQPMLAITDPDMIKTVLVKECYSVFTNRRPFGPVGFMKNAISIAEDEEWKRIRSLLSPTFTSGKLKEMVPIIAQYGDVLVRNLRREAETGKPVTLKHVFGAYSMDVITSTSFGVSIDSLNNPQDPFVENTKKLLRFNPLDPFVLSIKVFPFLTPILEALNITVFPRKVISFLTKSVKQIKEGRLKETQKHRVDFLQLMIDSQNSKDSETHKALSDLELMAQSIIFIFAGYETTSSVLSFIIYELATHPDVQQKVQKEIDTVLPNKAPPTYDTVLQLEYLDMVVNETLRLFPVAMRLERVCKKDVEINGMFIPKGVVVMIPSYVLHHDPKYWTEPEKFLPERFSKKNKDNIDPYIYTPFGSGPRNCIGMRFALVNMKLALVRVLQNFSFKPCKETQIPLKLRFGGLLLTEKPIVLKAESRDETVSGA

Consider `COc1ccc(-n2nc3c(N4CCCC(C(=O)NCc5ccc(C)cc5)C4)nnc(C)c3c2C)cc1` (centres undefined), for which the Potency result was “inactive”.
On to `Cc1cc(C(C)Nc2ccccc2C(=O)O)c2nc(N3CCOCC3)cc(=O)n2c1` (centres undefined), for which the Potency result was “inactive”.
`CC(C)c1cccc2c(-c3ccccc3)cc(-c3ccc(-c4ccc(C(=O)O)cc4)[nH]3)nc12`: the Potency result is “inactive”.
In the case of `CC(C)(F)C[C@@H](N[C@@H](c1ccc(-c2ccc(S(C)(=O)=O)cc2)cc1)C(F)(F)F)C(=O)NC1(C#N)CC1`, the Potency result was “inactive”.
As to `Cc1nc(NC(=O)N2CCCC2C(N)=O)sc1-c1csc(C(C)(C)C)n1` (centres undefined), the Potency result was “inactive”.
In the case of `Cc1ccc(-c2nnc(Nc3ccc(Br)cc3)c3ccccc23)cc1S(=O)(=O)NCc1nc2ccccc2[nH]1`, the Potency entry is “inactive”.
For the compound `CN1CC2CN(c3ccc4oc5ccccc5c(=O)c4c3)CC2C1` (centres undefined), the Potency result is “inactive”.
In the case of `CN(C)C(=O)NC1CCC(CCN2CCN(c3cccc(Cl)c3Cl)CC2)CC1` (centres undefined), the Potency result was “inactive”.
Turning to `CN1CCN(c2cc3c(cc2F)c(=O)c(C(=O)O)cn3-c2ccc(F)cc2)CC1`, the Potency result was “inactive”.
As for `CC(C)OC(=O)N1CCC(Oc2ncnc3c2cnn3-c2ccc(S(C)(=O)=O)cc2F)CC1`, the Potency result was “inactive”.
As for `CNC(=O)COC(=O)N1CCC(CCc2ccc(Cl)cc2)CC1`, the entry is “inactive”.
With `COC(=O)c1ccc(C2C=C(c3ccc(Cl)cc3)Nc3nc4ccccc4n32)cc1` (centres undefined), the Potency entry is “inactive”.
As to `CC(NC(=O)CCc1nc2ccccc2c(=O)[nH]1)c1ccccc1` (centres undefined), the Potency entry was “inactive”.
Take `Cc1c(O)cc2c(c1C)O[C@](C)(CCC[C@H](C)CCC[C@H](C)CCCC(C)C)CC2`: the Potency result is “inactive”.
On to `Cc1ccc(Nc2nnc(-c3ccc([N+](=O)[O-])cc3)o2)cc1Cl`, for which the Potency result is “inactive”.
As for `C[C@H](NCCc1ccc(O)cc1)[C@H](O)c1ccc(O)cc1`, the Potency entry is “inactive”.
For the compound `C=CCNc1nc(NCC=C)nc(N2CCN(C(c3ccc(F)cc3)c3ccc(F)cc3)CC2)n1`, the Potency entry was “inactive”.
As for `O=C(O)c1cc(O)c2c(O)c3c(O[C@@H]4O[C@H](CO)[C@@H](O)[C@H](O)[C@H]4O)cccc3c(-c3c4cc(C(=O)O)cc(O)c4c(O)c4c(O[C@@H]5O[C@H](CO)[C@@H](O)[C@H](O)[C@H]5O)cccc34)c2c1`, the Potency result is “inactive”.
For the compound `O=c1[nH]ccc2cc(OC3CCNCC3)ccc12`, the Potency entry is “inactive”.
`COc1ccc(NC(=O)c2ccc(-c3ccc(C(=N)N)cc3C)cc2)cc1N1CCN(C)CC1`: the Potency entry was “inactive”.
As for `c1ccc2ccccc2c1`, the Potency entry was “inactive”.
For the compound `COc1ccc(-n2[nH]c3c(cnc4ccccc43)c2=O)cc1`, the Potency entry was “inactive”.
With `Cc1ccc(C)c(NC(=O)Cn2cc(C(=O)c3ccco3)c3ccccc32)c1` the entry was “inactive”; with `CCOc1ccc(C(NC(=O)c2cc(OC)c(OC)c(OC)c2)c2cc(Cl)c3cccnc3c2O)cc1` (centres undefined), “inactive”.
As for `COc1cccc(C(=O)NC(c2ccc(Cl)cc2)c2cc(Cl)c3cccnc3c2O)c1` (centres undefined), the entry is “inactive”.
As for `CC(CCC(=O)O)C1CC[C@H]2C3[C@H](O)C[C@@H]4C[C@H](O)CCC4(C)[C@H]3C[C@H](O)C12C` (some centres undefined), the Potency entry is “inactive”.
Consider `CCOc1cc(C(=O)Nc2ccc(-c3nc4ncccc4o3)cc2C)cc(OCC)c1OCC`, for which the Potency result was “inactive”.
Turning to `CC(=O)Nc1nc2c(Oc3cc(-c4ccc(C(F)(F)F)cc4)ncn3)cccc2s1`, the Potency was 26.8 µM (active).
Take `CC1(C)OC[C@H](NC(=O)Nc2ccc(Br)cc2Br)[C@H](c2ccccc2)O1`: the Potency result was “inactive”.
Take `Cc1ncc(C[n+]2csc(CCO)c2C)c(N)n1`: the Potency entry is “inactive”.
`N#Cc1cc(C2=Nc3ccc(Br)cc3NC(=O)C2)ccn1`: the Potency result is “inactive”.
With `CCCCCCCCNC(C)C(O)c1ccc(SC(C)C)cc1` (centres undefined) the entry was “inactive”; with `C=C(C)Cn1c(SCC(=O)c2cccs2)nc2sc3c(c2c1=O)CCCC3`, “inactive”.
As to `CNC1CCN(C(Cc2cccc(-c3ccncc3)c2)C(=O)c2sc3c(F)ccc(F)c3c2Cl)CC1` (centres undefined), the Potency was 2.39 µM (active).
As for `OCCOCCOCCO`, the entry is “inactive”; as for `OC1CCC(Nc2ncc3nc(Nc4c(F)cc(F)cc4F)n([C@H]4CCOC4)c3n2)CC1` (some centres undefined), “inactive”.
With `CCCCCCCCCC(=O)O`, the Potency result was “inactive”.
Turning to `CCOc1ccc(S(=O)(=O)O)c2cccnc12`, the Potency result is “inactive”.
As for `COc1ccc(NC(=O)Cn2cc(C(=O)c3cccs3)c3ccccc32)cc1`, the entry is “inactive”.
As to `CCCCc1c(-c2ccc(OC)cc2)[nH]c2nccnc12`, the Potency result was “inactive”.
As for `COc1cc2nc(=NC(=O)c3cccnc3)n3c(c2cc1OC)NCC3`, the entry is “inactive”; as for `Cc1ccc(Nc2nc3nonc3nc2Nc2cccc(C(F)(F)F)c2)cc1Cl`, “inactive”.
Turning to `O=[N+]([O-])c1ccc(Oc2ccc(N=C=S)cc2)cc1`, the Potency was 2.39 µM (active).
As to `CCC[C@H](N[C@@H](C)C(=O)N1[C@H](C(=O)O)C[C@@H]2CCCC[C@@H]21)C(=O)OCC`, the Potency entry was “inactive”.
